Bioassay records (PubChem BioAssay)
Compounds with a hit are over-represented: about 3.5% of the library has one in this group of screens.
Rv3671c inh: Rv3671c (M. tuberculosis) protease inhibition; 320,000 compounds, 0.048% hits; P9WHR9; AID 2606; inhibition, % at 5.96 µM; in the data active means inhibition above about 38%;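 further: extracellular domain of Rv3671c used as enzyme; 0% = enzyme with DMSO and 100% = no enzyme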
Target sequence (P9WHR9 whole entry, looked up, the tested form may be a part): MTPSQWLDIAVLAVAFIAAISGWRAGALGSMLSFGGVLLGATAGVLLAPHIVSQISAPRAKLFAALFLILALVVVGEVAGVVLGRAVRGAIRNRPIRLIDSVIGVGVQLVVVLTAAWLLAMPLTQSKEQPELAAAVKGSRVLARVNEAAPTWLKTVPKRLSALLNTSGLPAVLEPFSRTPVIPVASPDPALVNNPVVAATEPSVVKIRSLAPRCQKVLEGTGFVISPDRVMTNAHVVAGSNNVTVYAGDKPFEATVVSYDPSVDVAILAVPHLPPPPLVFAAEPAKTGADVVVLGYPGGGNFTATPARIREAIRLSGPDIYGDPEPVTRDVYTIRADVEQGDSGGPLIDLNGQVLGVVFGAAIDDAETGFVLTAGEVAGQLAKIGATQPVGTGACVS
Mtb hypoxia inh: Mtb hypoxia fluorescent reporter inhibition; 300,000 compounds, 0.1% hits; M. tuberculosis hypoxia-regulated fluorescent reporter, fluorescence; fluorescence inhibition, % (concentration not given with the values); AID 1159583; in the data active means fluorescence inhibition mostly above about 23%, no sharp cut-off; inactive means mostly below about 17%
FadD28 FP inh: blocks FadD28 binding to the bisubstrate probe | inhibition, % at 12.5 µM | 360,000 compounds, 0.22% hits | fluorescence polarization; in the data active means inhibition above about 8.5%, passing the limit was not always enough
UGM FP inh: blocks M. tuberculosis UGM enzyme. AID 504406. 320,000 compounds, 0.06% hits. purified UGM, fluorescence polarization probe displacement. inhibition, % at 10 µM; in the data active means inhibition above about 10%, passing the limit was not always enough
Mtb FBA inh: Mtb fructose-bisphosphate aldolase inhibition. P9WQA3. purified M. tuberculosis FBA, fluorescence read-out. inhibition, % at 1 µM. 360,000 compounds, 2.3% hits. AID 588726;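 further: 0% = vehicle and 100% = reference inhibitor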
GDH-TPI counter-1: GDH-TPI coupled enzyme inhibition counter-screen; GDH-TPI coupled enzyme counterscreen, NADH absorbance; inhibition, % at 4.8 µM; 360,000 compounds, 1.2% hits; in the data active means inhibition above about 30%;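 further: 0% = DMSO wells and 100% = wells lacking the enzyme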
Mtb FBA confirm: confirmation of M. tuberculosis fructose-bisphosphate aldolase inhibitors | shares compounds with Mtb FBA inh | purified M. tuberculosis FBA, fluorescence read-out | inhibition, % at 1 µM | 5,600 compounds, 78% hits | AID 651616;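 further: 0% = vehicle wells and 100% = reference inhibitor wells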
GDH-TPI counter-2: counter-screen for M. tuberculosis FBA inhibitors: GDH-TPI coupled enzyme inhibition; inhibition, % at 1 µM; shares compounds with Mtb FBA inh; AID 652141; GDH-TPI coupled enzyme counterscreen, fluorescence; 5,600 compounds, 81% hits; in the data active means inhibition above about 10%
Numbers without * were called inactive; . = not tested or not shown; + = active, no number. Unless noted, no stated cut-off is given here; in the data, active means inhibition above about 27%; inactive means the rest.

SMILES | Rv3671c inh | Mtb hypoxia inh | FadD28 FP inh | UGM FP inh | Mtb FBA inh | GDH-TPI counter-1 | Mtb FBA confirm | GDH-TPI counter-2
Cn1cncc1C#Cc1ccc2cc(CCO)oc(=O)c2c1 | 12 | 1 | -5 | 0 | 34* | 17 | + | +
CCOC(=O)C1C2COc3ccc(C)cc3C2N2C(=O)c3cc(F)c(F)cc3NC(=O)[C@@]12C (some centres undefined) | . | 17 | . | . | . | . | . | .
CCOc1cc(C2Nc3ccccc3C(=O)N2c2ccccc2)c(Br)cc1OCC(=O)O (centres undefined) | 2 | 5 | 0 | 0 | 39* | 9 | 105* | 84*
CC(OC(=O)c1ccccc1NCCO)C(=O)NCC(=O)Nc1ccc(F)c(F)c1F (centres undefined) | -8 | 1 | -3 | 4 | 91* | 0 | 128* | 97*
O=C(OCc1cc(=O)oc2cc(O)ccc12)c1cc(S(=O)(=O)N2CCOCC2)ccc1F | -12 | 1 | -1 | 1 | 41* | 20 | -1 | -5
Cc1oc2c(c(C)cc3oc(=O)c(CC(=O)NCCCO)c(C)c32)c1C | 5 | 18 | -2 | -3 | 20 | 8 | . | .
CCOC(=O)COc1ccc2c(c1)C(=O)CC1(CCCCC1)O2 | 2 | 7 | -2 | 0 | 53* | 24 | 89* | 77*
CC(=O)OCc1nc2sc(C)c(C)c2c(=O)[nH]1 | -9 | . | -2 | 2 | 0 | -4 | . | .
CC(=O)c1ccc(-c2ccc(C(=O)N3CCN(c4ccc(F)cc4)CC3)o2)cc1 | -3 | 0 | -2 | 1 | 2 | 22 | . | .
CCCNC(=O)c1c(N)n(-c2cccc(OC)c2)c2nc3ccccc3nc12 | -5 | -1 | -1 | 3 | 68* | 13 | -6 | -4
COc1c2ccc(C(=O)NCCCCc3ccccc3)cc2nn1C | 5 | 8 | -2 | 1 | 26 | 3 | . | .
CCOC(=O)C1C2COc3ccc(Br)cc3C2N2C(=O)C(C)NC(=O)[C@@]12C (some centres undefined) | . | 10 | . | . | . | . | . | .
Nc1nccnc1C(=O)OCc1nc2sc3c(c2c(=O)[nH]1)CCCC3 | 6 | -4 | -4 | -1 | 40* | 9 | + | +
CCN1CCN(C(=O)Nc2cccc3ccccc23)CC1 | 0 | 12 | -3 | 2 | 44* | 1 | 71* | 72*
CCN(CC)c1ccc(C=NNC(=O)Nc2ccccc2)cc1 | . | -13 | . | . | . | . | . | .
Cc1ccc(C=NNC(=O)c2cc(C)oc2C)o1 | . | 8 | . | . | . | . | . | .
CCCCN1C(=S)NCC1c1ccccc1 (centres undefined) | . | 2 | . | . | . | . | . | .
N#Cc1cccn1-c1nccc(-c2cccs2)n1 | -14 | 16 | -4 | 0 | -5 | 4 | . | .
COc1ccc2oc(C(=O)OCC(=O)NC3CCCCC3)c(C)c2c1 | -3 | 10 | 1 | 0 | 39* | 10 | 90* | 78*
CSCCC(NC(=O)C(=Cc1ccc(F)cc1)NC(C)=O)C(=O)O (centres undefined) | . | -2 | . | . | . | . | . | .
COC(=O)c1ccc(C(=O)OC)c(=O)[nH]1 | -4 | 4 | 0 | -1 | 62* | 7 | 3 | 0
COc1ccc(-c2nnc(-c3cccs3)o2)cc1OC | 0 | 19 | 0 | -2 | 55* | 21 | 63* | 53*
CNc1cncc(-c2ccc(O)cc2C)n1 | . | . | -2 | . | 13 | 9 | . | .
COc1cccc2c1cc1c(=O)n(CC(=O)NC3CCCCC3)nc(C)n12 | 5 | -6 | -4 | -2 | 3 | 9 | . | .
COc1ccc(C=CC(=O)Nc2cc(S(=O)(=O)N3CCCCC3)ccc2N2CCCCC2)cc1OC | . | 9 | . | . | . | . | . | .
SMILES | Rv3671c inh | Mtb hypoxia inh | FadD28 FP inh | UGM FP inh | Mtb FBA inh | GDH-TPI counter-1 | Mtb FBA confirm | GDH-TPI counter-2
CCC(C)n1c(C)nc2c(c1=O)c1nc3ccccc3nc1n2CCC1=CCCCC1 (centres undefined) | -2 | 1 | -3 | 2 | 32* | 20 | + | +
COC(=O)COc1ccc2cc(-c3ccc(OC)cc3)c(=O)oc2c1 | 3 | 14 | -2 | -1 | 44* | 17 | 188* | 171*
N#C/C(=C\c1ccc(N2CCOCC2)cc1)c1ccccc1 | -2 | 4 | -1 | 2 | 4 | 29 | . | .
CN(CC(=O)NCc1ccccc1)CC(=O)Nc1ccc(Cl)c(C(F)(F)F)c1 | 3 | 4 | -5 | 0 | 34* | 7 | 92* | 73*
Cc1ccc2[nH]c3c(NCc4ccco4)ncnc3c2c1 | -3 | 5 | -4 | -1 | 42* | 10 | -2 | -7
CN(C)c1ccc(-c2ccnc3c2CC(C)(C(=O)NCCc2ccccc2)O3)cc1 (centres undefined) | . | . | -2 | . | 47* | 15 | 109* | 73*
Cc1nn(-c2ccccc2)c2nc(Cl)c(C(=O)O)cc12 | 3 | -1 | 0 | -1 | 31* | 6 | + | +
COc1cc(C(=O)NN=Cc2ccc(OC)c(CN3CCN(c4ccc(F)cc4)CC3)c2)ccc1O | . | 0 | . | . | . | . | . | .
CCn1c(=O)c2cc(C(=O)NC(C)C)sc2c2ccccc21 | -2 | 7 | -6 | 0 | 44* | 5 | . | +
CCc1ccc2nc3nc(C)cc(C)c3c(N)c2c1 | -4 | -2 | -2 | -1 | 34* | -2 | 103* | 77*
Cc1ccc2oc(-c3cccc(NC(=O)c4ccccn4)c3)nc2c1 | -8 | . | -1 | 1 | 3 | 6 | . | .
CCOC(=O)CCc1c(C)nc2cc(-c3ccccc3OC)[nH]n2c1=O | 4 | 6 | 0 | 1 | 28* | -6 | 138* | 124*
CCC(C)Nc1nc(N)c([N+](=O)[O-])c(Nc2cc(OC)ccc2OC)n1 (centres undefined) | 6 | 9 | 1 | 0 | -6 | 23 | . | .
Cc1ccc(-c2cc[n+](Cc3ccccc3)cc2)cc1 | 10 | 1 | -2 | 0 | 67* | 10 | + | +
CC(C)CC(NC(=O)c1nc[nH]c1C(=O)NC1CCN(C(=O)OC(C)(C)C)CC1)C(=O)OC(C)(C)C (centres undefined) | . | -8 | . | . | . | . | . | .
CCOC(=O)c1cc2c(=O)n3ccccc3nc2n(Cc2ccco2)c1=NC(=O)c1ccc(OC)cc1OC | 0 | 3 | -5 | -1 | 104* | 16 | 91* | 88*
CC12CN3CC(C)(CN(C1)C3c1ccc(Cl)cc1Cl)C2O (centres undefined) | 0 | 2 | -3 | 0 | -1 | -2 | . | .
Cc1ccc(S(=O)(=O)c2c(N)n(NC(=O)c3ccccc3C)c3nc4ccccc4nc23)cc1 | -102 | 2 | -2 | 0 | 39* | 9 | 193* | 143*
CC(=NNS(=O)(=O)c1ccc(Br)cc1)c1ccc(C)o1 | . | 1 | . | . | . | . | . | .
CC(C)CNC(=O)COC(=O)c1cc(Cl)cc(Cl)c1N | 1 | 13 | -1 | 2 | 78* | -1 | + | +
CC(C)C(C(=O)O)N1C(=O)/C(=C/c2cccn2C)SC1=S (centres undefined) | -5 | 9 | 3 | 1 | -40 | 10 | . | .
Cc1ccc(-c2cc(C(=O)NCCCn3ccnc3)c3ccccc3n2)s1 | 10 | 6 | -3 | -3 | 110* | 9 | 154* | 125*
COc1cccc2cccc(C=Nn3cnnc3)c12 | . | -8 | . | . | . | . | . | .
C[C@H](O)[C@@H]1C(=O)N2CCc3c([nH]c4ccccc34)[C@@H]2C[C@@H]1N(C)C(=O)NC1CCCCC1 | . | . | 0 | . | 87* | 11 | 157* | 116*
